# GoLoco inh red: qHTS Assay for Inhibitors of RGS12 GoLoco Motif Activity (Red Fluorophore) | Guanine nucleotide-binding protein G(i) subunit alpha-1 (Homo sapiens), P63096 | Gai1:RGS12 GoLoco peptide FP, rhodamine, 10 min | Potency, µM (series often up to 61.6 µM), for the others: at the top dose activity, negative = inhibition, most hits filed as inhibitors | actives 0.44% (n = 230,000) | AID 880, 2007; active = well fitted inhibition curve with a large enough effect, not every such curve was filed as active; inactive = no such curve, though single readings can be large or run the other way; note: nearly all actives have a fitted effect of over 30% in size
# IMPase Li cell: qHTS Assay for Identifying the Cell-Membrane Permeable IMPase Inhibitors: Potentiation with Lithium. CHO-M1 cells, IP1 TR-FRET (IP-One), carbachol + lithium. Potency, µM (highest dose often 59.4 µM), for the others: at the highest dose activity, negative = IMPase inhibition, hits mostly inhibitors. actives 0.35% (n = 210,000). AID 1457, 2008;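 note: IP1 builds up when IMPase is blocked and the TR-FRET signal falls; plate controls were basal vehicle for no effect and high inhibitor control for full effect; nearly all actives have a fitted effect of over 50% in size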
#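 Concentration–response in CHO-M1 cells, lithium-potentiated; 30 min at 37C. IP1 detected by competitive TR-FRET after 10 min lysis at RT. Hill-fitted AC50.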
# MBNL1 CUG block: qHTS Assay for Inhibitors of MBNL1-poly(CUG) RNA binding; Muscleblind-like protein 1 (Homo sapiens), Q9NR56; TR-FRET MBNL1-His/biotin-(CUG)12 binding, 665/545 ratio; Potency, µM (highest dose often 57.5 µM), for inactives: at the top dose activity change, negative = inhibition, hits mostly inhibitors; actives 0.036% (n = 280,000); AID 2675, 2010; active = well fitted inhibition curve with a large enough effect in the signal ratio, with a control signal flat, not every such curve was filed as active; inconclusive = small, poorly fitted or top-dose-only effect, or effect the other way, or a change in a side signal; inactive = no such curve, though single readings can be large or run the other way; the % refers to the signal ratio
#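 MBNL1-His + Biotin-(CUG)12, cpd titration 92 nM–58 uM; Tb anti-His Ab 0.055 ng/ul, SA-XL665 5 nM (final); 60 min RT; ratiometric 665/545 nm, Ex 340 nm; normalized to buffer and full-complex controls.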
# NPSR antag: qHTS Assay for Antagonists of the Neuropeptide S Receptor: cAMP Signal Transduction | Q6W5P4 | CHO-NPSR cells, cAMP TR-FRET, antagonist mode | Potency, µM (series often up to 38.3 µM), without a hit: at the top dose activity change, negative = inhibition, actives largely listed as inhibitors | actives 1% (n = 220,000) | AID 1461, 2008; note: nearly all actives have a fitted effect of over 50% in size
# Target sequence (Q6W5P4 whole entry, looked up): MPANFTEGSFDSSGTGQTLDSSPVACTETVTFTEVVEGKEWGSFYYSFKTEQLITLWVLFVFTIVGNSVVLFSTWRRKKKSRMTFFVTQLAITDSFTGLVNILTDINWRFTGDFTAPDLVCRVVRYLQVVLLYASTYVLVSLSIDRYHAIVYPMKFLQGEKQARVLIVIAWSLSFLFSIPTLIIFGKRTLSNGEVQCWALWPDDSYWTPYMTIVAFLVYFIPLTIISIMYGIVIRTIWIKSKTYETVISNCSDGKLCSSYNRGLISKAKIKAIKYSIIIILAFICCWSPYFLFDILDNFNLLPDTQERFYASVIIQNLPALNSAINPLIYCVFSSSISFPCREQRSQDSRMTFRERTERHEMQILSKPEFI
# Tb PFK block: qHTS Assay to Find Inhibitors of T. brucei phosphofructokinase. Potency, µM (series often up to 57.5 µM), for inactives: at the highest dose activity, negative = inhibition, most hits filed as inhibitors. actives 0.17% (n = 330,000). T. brucei PFK, ADP-Glo luminescence. ATP-dependent 6-phosphofructokinase (Trypanosoma brucei brucei), O15648;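 note: 0% = uninhibited 1x PFK enzyme wells and -100% = no-enzyme wells; nearly all actives have a fitted effect of over 60% in size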
#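 PFK 1.25 nM, F6P 0.5 mM, ATP 0.1 mM, 0.1 M TEA pH 8.0, 5 mM MgCl2, 0.01% Tween20, 0.1% BSA; 45 min RT. ADP-Glo readout. qHTS titration up to 57 uM; curves fitted, compounds curve-classed.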
# The depositor's hits bear a star; ? = inconclusive; . = not tested or not shown; ! = a repeat was not active; [ ] = remark or other dose. The full list was thinned out, with hits kept by preference. Unless noted, calls come from the whole dose curve; as a rule, active = well fitted curve in the direction sought with a large enough effect; inconclusive = small, poorly fitted or top-dose-only effect, or another doubt; inactive = no such curve, though single readings can be large; an effect the other way counts as inactive or inconclusive. Unless noted, % is set by controls: 0 for no effect and ±100 for the full control effect; potency is the fitted concentration of half-maximal effect.
SMILES,GoLoco inh red,IMPase Li cell,MBNL1 CUG block,NPSR antag,Tb PFK block
Cc1ccc(NC(=O)[C@@]2(CC(=O)O)CC(/C=C/c3ccccc3)=NO2)c(C)c1,.,.,2%,.,-5%
Cc1ccc(-c2c(C(=O)Nc3ccccc3C)c(C)[nH]c(=S)c2C#N)o1,97%,11µM*,?,-19%,-30%
Cc1ccccc1NC(=S)N(CCc1c(C)[nH]c2ccc(F)cc12)Cc1cccnc1,-4%,9%,3%,-57%,-3%
Cc1nc(NC(=O)COC(=O)c2ccc(S(=O)(=O)N3CCc4ccccc4C3)cc2)c(Cl)cc1Cl,62%,10µM*,-1%,-11%,-2%
Cc1cc(C)n(-c2ccc(C(=O)OCC(=O)Nc3cc(S(C)(=O)=O)ccc3Cl)cc2)n1,.,.,.,.,0%
O=C(CCCC(=O)N(CC(=O)NC1CCCCC1)c1ccccc1F)Nc1ccccn1,.,.,-4%,.,-2%
Cc1ccc(S(=O)(=O)Nc2ccc(-c3nc4cc(NS(=O)(=O)c5ccc(C)cc5)ccc4o3)cc2)cc1,-22%,6%[38.3 µM],14%,10µM*,-3%
[O-][N+]1=c2ccc(Nc3ccccc3)cc2=NC12CCCCC2,10%,68%[38.3 µM],?,10µM*,-6%
Cc1ccc(Cl)cc1N1CCN(c2cccc[n+]2C)CC1,-62%,12%,.,9%,-16%
Cc1nc2c(C(=O)NCc3ccc4c(c3)OCO4)cnn2c(C)c1Cc1ccc(F)cc1Cl,10%,14%[38.3 µM],-17%,10µM*,0%
Nc1sc(-c2ccccc2)cc1C(=O)O,93%,-24%[38.3 µM],-9%,-20%[46.1 µM],4%
COc1ccc(-c2csc(C3=C(O)CN(Cc4ccc(Cl)cc4)C3=N)n2)cc1OC,13%,27%[38.3 µM],30%,-17%[46.1 µM],0%
COc1cc(/C=C(\C#N)c2nc3ccccc3[nH]2)cc(Br)c1OCc1ccc(F)cc1,20%,15%[38.3 µM],6%,5µM*,4%
CCC(=O)N1CCc2cc(Br)cc(S(=O)(=O)N3CCC(C(=O)NC(C)C)CC3)c21,.,.,-4%,.,1%
C[C@@H](C1[C@@H](O)CC2C3C=CC4C[C@@H](O)CC[C@]4(C)[C@H]3CC[C@@]21C)[C@@H]1CCCCN1 (stereo partly drawn),0%,16%,.,.,.
CCn1c(-c2ccc(S(=O)(=O)N3CCOCC3)cc2)csc1=Nc1ccc(C)c(Cl)c1,.,.,.,.,-13%
CCOC(=O)c1ccc2c(c1)[n+](CC)c(C)n2-c1ccccc1,10%,8%,-6%,13%,2%
COc1cccc(-n2cnnc2SCC(=O)NC2CC2)c1,.,.,.,.,0%
Cc1ccccc1Nc1scc(-c2ccc(Cl)cc2)[n+]1-c1ccccc1C,1%,11%,2%,7.9µM*,6%
CC1CCCN(C(=O)CSc2cnc3ccccc3n2)C1 (stereo not drawn),12%,3.2µM*,31%,?,3%
CC(=O)c1sc(NC(=O)COc2ccc(C(C)C)c(C)c2)nc1C,1%,11µM*,-1%,?,1%
COc1ccc(-c2nnc(SCC(=O)N3CCN(c4ccccc4)CC3)o2)cc1OC,4%,-12%,-10%,-13%,1%
Cc1ccc(C)c(Cn2nnc3c(=O)[nH]c(C4CCCN(S(=O)(=O)Cc5ccccc5)C4)nc32)c1 (stereo not drawn),.,.,-6%,.,?
CNc1sc(C(=O)c2cccs2)c(N)c1-c1nc2ccccc2s1,46%,-16%[38.3 µM],?,3.2µM*,1%
CCOC(=O)c1c(CSc2ccsc2)n(C)c2cc(Br)c(O)c(CN(C)C)c12,6%,.,-1%,13µM*,2%
CO[C@]12C[C@@H](COC(=O)c3cncc(Br)c3)CN(C)[C@@H]1Cc1cn(C)c3cccc2c13,13µM*!,17%,.,.,.

# From PubChem
